# Measurements reported in PMC5540273 (PLoS ONE, 2017).
# Key:
# Settings in all cases: concentration: 1 μM, replicates: in singlicate; n = 1
# FGR = system: FGR
# FLT1 = system: FLT1
# FLT3-autoinhibited = system: FLT3-autoinhibited
# FLT3 = system: FLT3
# FLT4 = system: FLT4
# FRK = system: FRK
# FYN = system: FYN
# GAK = system: GAK
# GCN2(Kin.Dom.2,S808G) = system: T1, GCN2(Kin.Dom.2,S808G)
# T1 construct: gene EIF2AK4
# GRK1 = system: GRK1
# 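Further: KINOMEscan kinase panel screen.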
Compound,%Inh (FGR),%Inh (FLT1),%Inh (FLT3-autoinhibited),%Inh (FLT3),%Inh (FLT4),%Inh (FRK),%Inh (FYN),%Inh (GAK),"%Inh (GCN2(Kin.Dom.2,S808G))",%Inh (GRK1)
COc1ccc(-c2coc3ccc(-c4nnc(SCc5cccc(C#N)c5)o4)cc23)cc1,0%,0%,10%,13%,0%,0%,5%,12%,0%,9%
CCn1c(-c2nonc2N)nc2ccccc21 [SB-693162/GW549034],0%,0%,52%,20%,0%,0%,0%,0%,24%,46%
COc1cc2nccc(Nc3ccc(OCc4ccc(NC(C)=O)cc4)cc3)c2cc1OC.Cl [GW440135],29%,83%,0%,73%,92.4%,7%,1%,7%,4%,22%
COc1ccc(-c2cc3c(C)nc(N)nc3n([C@H]3CC[C@H](O)CC3)c2=O)cn1,0%,0%,0%,0%,0%,0%,0%,0%,0%,0%
COc1cc(Nc2nccc(N3CCC(NC(=O)C4COc5ccccc5O4)C3)n2)cc(OC)c1OC (centres unmarked) [GSK1379761],33%,23%,0%,37%,25%,3%,29%,37%,0%,0%
COC(=O)c1c(-c2ccccc2)c2cc(Br)ccc2c(=O)n1Cc1ccc(NC(=O)CCC(=O)O)cc1,8%,0%,0%,6%,9%,8%,0%,0%,0%,0%
COc1ccc(CNC(=O)NC2CCN(c3ccnc(Nc4ccc(F)cc4)n3)C2)cc1 (centres unmarked) [GSK1379706],19%,21%,0%,16%,0%,14%,20%,19%,4%,5%
Nc1n[nH]c2ncc(-c3ccccc3)cc12 [SB-517081],28%,7%,49%,72%,0%,15%,26%,70%,52%,0%
Nc1ncnc2c1ncn2-c1cccc2ccccc12 [SKF-97184],6%,0%,0%,0%,10%,0%,0%,0%,0%,31%
CCC(=O)c1c(-c2ccccc2)c2cc(Cl)ccc2c(=O)n1Cc1cc(S(C)(=O)=O)n(CC(N)=O)n1,0%,0%,0%,0%,0%,0%,0%,0%,0%,24%
Cc1ccc(Oc2ccc(Nc3ncnc4cc[nH]c34)cc2C)cn1,29%,92.5%,23%,3%,0%,12%,0%,10%,0%,9%
CCc1nc(-c2cccc(C)c2)c(-c2ccncc2)s1,19%,13%,0%,0%,0%,9%,0%,49%,3%,25%
Cc1cc(Nc2nc(-c3cccc(C)n3)nc3ccccc23)ccn1 [GW872411],0%,0%,0%,7%,0%,0%,0%,0%,0%,13%
O=C(Nc1ccc2c(c1)OCO2)NC1CCN(c2ccnc(NCc3ccc(F)cc3)n2)CC1 [GSK1379859],9%,15%,0%,0%,9%,0%,31%,4%,1%,0%
COC(=O)c1c(-c2ccccc2)c2cc(Br)ccc2c(=O)n1Cc1ccc(S(C)(=O)=O)cc1,13%,0%,0%,9%,1%,1%,0%,9%,0%,0%
COc1cccc(-n2cnc3c(N)ncnc32)c1 [SKF-97416],0%,0%,9%,28%,0%,0%,0%,26%,8%,24%
Fc1cccc(CSc2nnc(-c3ccc4c(c3)CCO4)o2)c1,0%,0%,23%,0%,15%,15%,3%,3%,4%,7%
